Source: PubChem
SUMO Mot1 rescue = yeast Mot1-301 growth rescue at high temperature, primary screen, SUMOylation pathway inhibitor project, S. cerevisiae, ATP luminescence, 38.5C | growth rescue, % at 18.8 µM | S. cerevisiae Mot1-301 growth rescue; percent above DMSO median, 100 means doubled | 320,000 tested, 1% active | AID 2716, 2010;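 active = every valid replicate shows activation above 250% relative to neutral control wells; inactive = the rest, any valid replicate at or below 250%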;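 also: OY570 slx delta 5 strain wells were the positive control but not used for scaling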
GRIN3A LBD mod = binders of NR3A ligand-binding domain, primary screen, biophysical, differential scanning fluorimetry, uHTS | NR3A LBD differential scanning fluorimetry, Tm shift; 0% = protein alone, 100% = glycine-bound protein | AID 1259313, 2017 | Tm shift relative to glycine control, % at 25 µM | Glutamate receptor ionotropic, NMDA 3A (GRIN3A) ligand-binding domain | 340,000 tested, 2.5% active;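 active = melting temperature shift of at least 10% of the positive control shift, at one fixed dose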
AI-2 QS mod = Vibrio harveyi AI-2 quorum sensing modulators, primary screen, JMH597 strain, luminescence/OD600 ratio; activity change, % at 7.5 µM; Vibrio harveyi JMH597 AI-2 luminescence/OD600 ratio, 9 h; active compounds read low; strain lacks LuxN and CqsS sensors; 0 = neutral-control median; 300,000 tested, 0.4% active; in the data active = activity change below about -75%, passing the limit was not always enough;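 also: luminescence divided by OD600 gain over 9 h not by final OD600 alone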
NTR1 agonist = agonists of human NTR1, primary screen, imaging, U2OS cells, beta-arrestin-GFP, high content | Neurotensin receptor type 1 (Homo sapiens), P30989 | NTR1-U2OS beta-arrestin-GFP spot imaging, agonist mode | activation, % at 20 µM | 330,000 tested, 0.17% active | AID 493036, 2011;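 active = activation at or above 40% of the spot to cytoplasm intensity ratio, with at least 20 cells analyzed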;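 also: 0% = DMSO without peptide and 100% = 100 nM NTR1 peptide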
H9c2 protect = cardioprotection against H2O2-induced cell death, primary screen, uHTS, H9c2 cells, ATPLite luminescence | H9c2 cardiomyocytes, H2O2 injury protection, 2 h | protection from H2O2 cell death, % at 20 µM | 360,000 tested, 0.63% active;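 active = compounds giving at least 50% protection of heart cells from peroxide-induced death in the single-dose screen, raw or plate-pattern-corrected value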;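 also: 0% = DMSO wells with peroxide and 100% = DMSO wells without peroxide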
AHR activator = AHR activators, primary screen, cell-based, luminescence, luciferase reporter, human. Aryl hydrocarbon receptor (Homo sapiens), P35869. AHR-responsive luciferase reporter cells. activation, % at 5 µM. 320,000 tested, 2.5% active. AID 2796, 2010; in the data active = activation above about 47%;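 also: 0% = vehicle wells and 100% = reference agonist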
Target sequence (P35869 whole entry, looked up): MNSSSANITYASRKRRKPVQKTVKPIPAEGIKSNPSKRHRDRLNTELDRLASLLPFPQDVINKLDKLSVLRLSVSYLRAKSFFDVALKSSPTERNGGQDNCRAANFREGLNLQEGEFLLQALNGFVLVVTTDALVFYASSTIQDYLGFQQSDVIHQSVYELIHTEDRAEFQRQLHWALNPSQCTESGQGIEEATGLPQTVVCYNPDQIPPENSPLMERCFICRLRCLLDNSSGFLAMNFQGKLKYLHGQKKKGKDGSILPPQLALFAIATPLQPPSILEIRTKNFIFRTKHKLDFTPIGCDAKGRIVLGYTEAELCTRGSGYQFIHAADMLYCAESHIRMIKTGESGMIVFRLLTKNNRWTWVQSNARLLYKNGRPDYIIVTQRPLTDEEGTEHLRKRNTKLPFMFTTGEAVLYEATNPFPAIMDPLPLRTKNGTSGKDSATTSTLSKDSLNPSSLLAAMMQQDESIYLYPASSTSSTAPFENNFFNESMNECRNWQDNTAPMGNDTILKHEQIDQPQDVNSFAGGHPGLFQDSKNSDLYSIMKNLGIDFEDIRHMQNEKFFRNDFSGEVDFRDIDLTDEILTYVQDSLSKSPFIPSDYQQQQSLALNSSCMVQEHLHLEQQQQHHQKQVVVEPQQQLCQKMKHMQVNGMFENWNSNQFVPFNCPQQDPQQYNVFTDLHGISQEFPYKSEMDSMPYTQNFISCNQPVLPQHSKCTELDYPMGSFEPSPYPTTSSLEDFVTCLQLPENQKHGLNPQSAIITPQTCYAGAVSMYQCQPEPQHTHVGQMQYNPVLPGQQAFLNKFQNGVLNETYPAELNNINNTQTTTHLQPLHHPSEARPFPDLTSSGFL
* hit, by the source's call; x = no result shown. A selection: hits, their analogues and other compounds. The true share with any hit is near 6.2%.

SMILES | SUMO Mot1 rescue | GRIN3A LBD mod | AI-2 QS mod | NTR1 agonist | H9c2 protect | AHR activator
O=C(O)C/C(=C\c1cccc(NC(=O)c2ccccc2Cl)c1)c1nc2ccccc2s1 | -17.2 | -1.4 | 35.6 | 1.0 | -1.4 | 6.3
CC(=O)Nc1ccc(NC(=O)Nc2cccc3ccccc23)cc1 | 263.8 | 0.1 | 17.6 | 1.6 | 1.0 | 0.7
CN(C)c1ccc(-c2nc3ccccn3c2/N=C/c2ccc(Br)cc2)cc1 | 13.9 | 24.0* | 25.6 | 5.3 | -13.6 | 47.1*
Oc1c(N=Nc2ccc(F)cc2)ccc2ccccc12 | -17.1 | 1.7 | 2.9 | 1.0 | -19.1 | 73.3*
CC(C)=CCC/C(C)=C/CNC(=O)C[C@H]1C[C@H](C(=O)N2CCCCC2)[C@@]2(C)c3[nH]c4cc(CCC(=O)N(C)C)ccc4c3CCN2C1=O | x | 2.1 | x | 4.8 | -20.9 | x
O=c1[nH]nc(Cc2ccc([N+](=O)[O-])cc2)c2ccccc12 | -5.2 | -0.5 | 4.7 | 0.0 | 64.2* | 0.7
C/C(CC(=O)Nc1ccc(Cl)cc1Cl)=N\NC(N)=S | 34.9 | 0.5 | 3.4 | 1.6 | -3.6 | 2.6
CN1CCN(C(c2cccnc2)c2ccc3cccnc3c2O)CC1 (stereo not drawn) | 173.5 | 3.6 | -47.5 | -0.1 | 61.8* | 0.1
O=C(N/N=C/c1ccc(F)cc1)c1ccc(Br)cc1 | -5.8 | -10.3 | 2.2 | -0.3 | -8.7 | 3.9
CCn1c(SCC(=O)Nc2cc(C(C)(C)C)nn2-c2ccccc2)nnc1-c1cccs1 | -1.5 | -0.7 | 9.1 | 2.2 | 1.8 | 3.9
O=C(CCCCC(=O)NN=Cc1ccccc1O)NN=Cc1ccccc1O | x | 35.4* | x | x | 60.5* | x
O=C(COC(=O)c1cc(=O)[nH]c2ccccc12)Nc1ccc(F)cc1 | -11.9 | -0.8 | x | 1.0 | 3.3 | 6.9
Cc1ccc(O)c(-c2cc(C(=O)Nc3cccnc3)[nH]n2)c1 | 23.6 | 28.8* | -40.5 | 1.1 | -8.3 | 59.8*
Cc1c(Cl)cccc1NC(=O)Nc1ccc(C(N)=O)cc1 | 0.3 | 11.2* | 8.9 | -0.3 | 2.2 | -2.1
CCS(=O)(=O)c1ccc(N=Nc2ccc(O)c3ncccc23)c(OC)c1 | x | 2.1 | 12.4 | 2.4 | -22.0 | x
CCCc1nc2c3ccccc3ccn2c1CC1CCCCC1 | x | x | x | x | -8.9 | x
O=C(NCCCn1ccnc1)c1ccc(Cl)c(Cl)c1 | -18.9 | 1.6 | 14.2 | 0.8 | 2.0 | 50.5*
Oc1oc(-c2cccc3ccccc23)nc1/C=N/c1nccs1 | 9.1 | 10.8* | 14.4 | 1.9 | 13.5 | 23.4
CCC(Oc1ccccc1)C(=O)Nc1ccc(S(=O)(=O)Nc2cnc3ccccc3n2)cc1 (stereo not drawn) | 336.8 | -7.2 | 31.3 | 1.0 | 6.7 | -2.0
COc1ccc(C(=O)Nc2ccccc2N2CCOCC2)cc1[N+](=O)[O-] | 14.0 | 1.6 | 18.2 | 1.2 | 4.3 | 15.2
COc1cccc(NC(=O)c2ccccc2-c2nc(-c3ccc(Cl)cc3)no2)c1 | 2.3 | 15.9* | x | 4.4 | -14.2 | 44.4
CCOC(=O)c1ccc(NC(=S)N2CCSC2c2ccc(Cl)cc2)cc1 (stereo not drawn) | 17.8 | 19.1* | 16.0 | x | -17.7 | 0.5
CCC1(CC)NC(=O)N(CC(=O)OCC(=O)Nc2ccccc2[N+](=O)[O-])C1=O | 10.5 | 0.8 | 32.1 | -0.6 | 70.1* | 0.4
O=c1cc(-c2ccccc2)nc2cc(-c3ccc(Br)cc3)[nH]n12 | 200.9 | 0.0 | 44.3 | 3.3 | 3.2 | 29.5
O=C(COc1cccc2cccnc12)NNC(=S)Nc1ccccc1 | -12.7 | x | 5.5 | 2.6 | x | 3.2
Cc1nnc(NC(=O)Nc2cccc(Cl)c2)s1 | 2.4 | -26.4 | -1.1 | 2.5 | -22.5 | 71.2*
S=C1NC2(CCCCC2)NN1c1ccccc1 | 363.8* | -1.0 | 21.9 | 3.5 | 8.8 | 29.8
CC1Cc2ccccc2N1C(=O)Cn1nc(C(=O)O)c2ccccc2c1=O (stereo not drawn) | x | -0.1 | 0.3 | 1.6 | 53.4* | 1.8
